Sampled rows, rich in hits. Any-hit rate of the full collection: about 21%.
Shiga inhibitor: A qHTS for Small Molecule Inhibitors of Shiga Toxin | 9.2% of 290,000 active | Vero cells, Shiga toxin protein synthesis inhibition reporter | inhibition, % at 38.7 µM | AID 2315, 2010; in the data active = inhibition mostly above about 28%, no sharp cut-off; inactive = mostly below about 43%; also: 0% is about no effect
NS1 inh: qHTS Assay for Inhibitors of Influenza NS1 Protein Function; Potency, µM (titrated, usually from 46.1 µM), inactives show at the top dose activity, positive = more growth; 0.4% of 270,000 active; AID 2326, 2010; calls by dose curve; also: potency is read from the fitted curve at half-maximal effect; actives are rising curves; nearly all actives have a fitted effect of over 50% in size
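Growth recovery, yeast-based: influenza A NS1 expressed in S. cerevisiae causes slow growth, and suppressors are detected by OD600. The parent strain without NS1 is used as positive control.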
Pf growth 48h: Primary qHTS for delayed death inhibitors of the malarial parasite plastid, 48 hour incubation; P. falciparum luciferase growth in erythrocytes, 48 h; Potency, µM (titrated, usually from 28.7 µM), for inactives: top-dose activity change, negative = inhibition, usual class: inhibitors; 5.9% of 310,000 active; also: potency is read from the fitted curve at half-maximal effect; % is scaled to controls: 0 for no effect and ±100 for the full control effect
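Compounds are pin-transferred into medium, infected erythrocytes (2% hematocrit, 0.1% parasitemia final) are added, and plates sit one parasite generation at 37 C in 5% CO2. Detection reagent is then added and luminescence measured.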
Pf growth 96h: Primary qHTS for delayed death inhibitors of the malarial parasite plastid, 96 hour incubation; P. falciparum luciferase reporter growth, 96 h; Potency, µM (series often up to 28.7 µM), for the others: top-dose activity change, negative = inhibition, hits mostly inhibitors; 6.9% of 320,000 active; also: potency is read from the fitted curve at half-maximal effect; % is scaled to controls: 0 for no effect and ±100 for the full control effect
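Parasite growth measured via integrated firefly luciferase reporter in P. falciparum. Infected erythrocytes at 2% hematocrit, 0.05% parasitemia final were treated 96 hours at 37 C under 5% CO2, and luminescence was read.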
SARS PLP yeast: qHTS of Yeast-based Assay for SARS-CoV PLP | S. cerevisiae expressing SARS-CoV PLpro, growth rescue | Potency, µM (titrated, usually from 32.9 µM), for inactives: at the highest dose activity, positive = growth rescue, usual class: activators | 0.19% of 330,000 active | AID 485353, 2010; calls by dose curve; also: potency is read from the fitted curve at half-maximal effect; 0% is about no effect; nearly all actives have a fitted effect of over 55% in size
CHX counter: Cycloheximide Counterscreen for Small Molecule Inhibitors of Shiga Toxin. cell reporter, cycloheximide protein synthesis inhibition counterscreen. max response, %. 12% of 300,000 active. AID 2314, 2010; in the data active = max response mostly above about 13%, no sharp cut-off; inactive = mostly below about 14%; also: read at 38.3 µM for the half of the compounds with a filed dose; 0% is about no effect
* = called active by the depositor; i = inactive; ? = inconclusive; . = no result shown; [ ] = another dose, or the depositor's remark. Unless noted, calls follow the shape of the dose curve; as a rule, active = well fitted inhibition curve with a large enough effect; inconclusive = small, poorly fitted or top-dose-only effect, or another doubt; inactive = no such curve, though single readings can be large or run the other way.

SMILES | Shiga inhibitor | NS1 inh | Pf growth 48h | Pf growth 96h | SARS PLP yeast | CHX counter
COc1ccc(CCNC(=O)CSc2nc3ccccc3o2)cc1 | -19 | -96% | . | -6% | 1% | -4
COc1nccc(Nc2ccccc2)c1C#N | -12 | -11% | 10% | . | 5% | 1
CC1CCN(c2nc(-c3ccncc3)nc3ccccc23)CC1 | 19 | -250% | 4.1µM* | 4.7µM* | -31% | -3
Nc1nc(CCl)nc(Nc2ccccc2)n1 | 71* | . | -29% | -55% | -5% | 36*
Clc1ccc(CN2CCCCCC2)cc1 | 8 | 9% | 1% | ? | -6% | 1
O=C(Cn1c2ccccc2c(=O)c2cc([N+](=O)[O-])ccc21)Nc1ccccc1Cl | 19 | -15% | ? | 9.3µM* | 9% | 9
CC(C)(CO)NCC#Cc1ccccc1 | -8 | 8% | 1% | -2% | 0% | -3
Cc1nn2cc(-c3cccc(Cl)c3)cnc2c1Cl | 124* | . | 188% | 471% | 2% | 33*
COc1ccccc1N1CCN(S(=O)(=O)c2c(C)[nH]c(C)c2C(=O)N2CCCCC2)CC1 | -5 | 5% | -13% | 0% | 1% | -2
COC(=O)c1ccc(COc2ccc(C(C)(C)C)cc2)o1 | 145* | -11% | 133% | ? | -4% | 90*
CCCn1c(SCC(=O)NCc2ccc(Cl)cc2)n[nH]c1=O | 2 | . | 12% | 19% | 14% | 0
CC(=O)C1(O)Cc2c(O)c3c(c(O)c2C(OC2CC(N)C(O)C(C)O2)C1)C(=O)c1c(O)cccc1C3=O (configuration not stated) | . | . | 1.5µM* | 0.85µM* | . | .
CC1=NN(/C(=N\c2nnc(C)s2)Nc2ccc(C)cc2)[C@H](c2ccc(C)cc2)S1 | 32 | 4%[9.22 µM] | 10µM* | ? | ? | 6
COc1cc(C)ccc1OCc1cc(C(=O)N2CCCCCC2)no1 | 64* | -33% | -19% | 54% | -8% | 30*
Cc1nnc(SCC(=O)c2cc(C)n(C3CC3)c2C)s1 | 69* | -64% | -4% | 165% | -3% | 81*
COc1ccc(N(CC(=O)NC2CCCCC2)C(=O)CCC(=O)Nc2nc(C)cs2)cc1OC | -9 | 6% | ? | -7% | 1% | -11
CCCn1nc(C(=O)NNC(=O)CCCOc2ccc(C)cc2)c2ccccc2c1=O | 2 | 1% | -3% | -3% | ? | -2
CC(C)(C)C(=O)Nc1ccc(Sc2ccc([N+](=O)[O-])cc2)cc1 | -1 | 14% | ? | 2.3µM* | -9% | 2
Cc1cccc(OCC2CCCN(Cc3nc(C4CC4)no3)C2)c1 (configuration not stated) | 34 | -4% | ? | ? | 2% | -3
COc1ccc(C)cc1S(=O)(=O)N(CC(=O)Nc1ccc2c(c1)OCCO2)Cc1ccccc1 | 15 | -54% | . | ? | 1% | 9.8*
O=C(CSc1nnc(-c2ccc(Br)o2)n1Cc1ccccc1)c1ccccc1F | -12 | 1% | 9.3µM* | ? | 1% | -1
COc1cc(-c2ccccc2)nc(N)n1 | 77* | ? | . | 3.3µM* | 21% | 87*
COc1ccc(C)cc1Nc1nc(N)c2ccccc2n1 | 55* | -12% | ? | ? | 1% | 28*
CC(CN1CCCCC1)OC(=O)C(C)(c1ccccc1)c1ccccc1 (configuration not stated) | -16 | -5% | ? | . | -14% | 2
C=C(C)C(=O)OCCOCC | -2 | . | . | . | . | -4
SMILES | Shiga inhibitor | NS1 inh | Pf growth 48h | Pf growth 96h | SARS PLP yeast | CHX counter
Cc1ccc(C(=O)N(C)CC(=O)Nc2cccc(F)c2)cc1S(=O)(=O)N1CCCCC1 | . | . | -5% | -28% | 0% | .
Cc1ccc(C(=O)Nc2nnc(-c3ccc(C(C)(C)C)cc3)s2)cc1 | 36* | 6% | 46% | 116% | -13% | 25
Cc1ccc(-c2nnc(SCC(=O)NC3CCCC3)n2N)cc1 | . | . | . | . | 20% | .
COc1cccc(-c2c(C#N)c(N)nc3c2c(C)nn3-c2ccccc2)c1O | 3 | -1% | 0.37µM* | 0.52µM* | -6% | -3
Cc1nn(-c2ccc(C(=O)OC(C)C)cc2)c(C)c1[N+](=O)[O-] | 62* | . | 105% | 12% | -2% | 32*
COc1ccc(-c2nnc(SCC(=O)N3CCCC3)o2)c(OC)c1 | 46* | 2% | 36% | 10% | -2% | 18
COC(=O)[C@]1(C)N[C@H](CN(C)S(=O)(=O)c2ccc(C)cc2)[C@@H]2C(=O)N(Cc3ccccc3)C(=O)[C@@H]21 | . | . | . | . | 1% | .
N#Cc1c(N)nc(SCc2ccccc2)c(C#N)c1-c1ccco1 | 6 | -41% | ? | 39% | 3% | 15*
CCn1c(=O)n(CC)c2cc(N3CCCC3)c(NC(=O)c3ccccc3)cc21 | -8 | -5% | -15% | ? | -13% | -4
Fc1cccc(F)c1-n1c(CN2CCOCC2)csc1=S | 22 | . | 13% | -22% | 0% | -6

From PubChem
